Source: PubChem BioAssay
The source made the active and inactive calls.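 How the source made its calls, unless noted: active means NADPH fluorescence slope more negative than the mean of all samples by about 3 SD, 99.7% confidence; inactive means the rest.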

What follows are compounds tested against Voltage-gated potassium channel subunit beta-2 (Rattus norvegicus) (UniProt P62483) (assay: KvBeta enzyme negative modulators, primary screen, biochemical, NADPH fluorescence (AID 622;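 active means fluorescence slope higher than the sample average by over 3 SD, cut at about -0.22 in these data, passing the limit was not always enough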;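 further: slope of raw intensity against log time taken from 70 to 1610 s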)). Conditions: recombinant KvBeta, 4-cyanobenzaldehyde reduction, at 10 µM, stronger effect = higher value.
Chain of Voltage-gated potassium channel subunit beta-2 (Rattus norvegicus) (P62483 whole entry, looked up): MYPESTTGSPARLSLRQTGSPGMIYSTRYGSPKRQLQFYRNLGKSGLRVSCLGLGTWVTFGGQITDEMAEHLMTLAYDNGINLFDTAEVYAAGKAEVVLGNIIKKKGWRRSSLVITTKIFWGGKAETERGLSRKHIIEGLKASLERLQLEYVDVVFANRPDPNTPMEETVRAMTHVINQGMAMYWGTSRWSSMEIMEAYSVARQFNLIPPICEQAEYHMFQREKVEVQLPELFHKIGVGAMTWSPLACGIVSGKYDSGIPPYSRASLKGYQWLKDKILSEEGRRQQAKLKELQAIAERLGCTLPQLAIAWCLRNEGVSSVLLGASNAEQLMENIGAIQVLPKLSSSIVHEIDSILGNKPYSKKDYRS
For `C=C(C)Cn1c(N2CCN(CC)CC2)nc2c1c(=O)[nH]c(=O)n2C`, the fluorescence slope was -0.528 (inactive).
In the case of `CCOCCc1nnc(NC(=O)c2ccc(OC)c(OC)c2)s1`, the fluorescence slope is reported as -0.515 (inactive).
For `COc1cc(CN2CCN(C(=O)CC(C)C)CC2)cc(OC)c1O`, the fluorescence slope was -0.583 (inactive).
In the case of `c1ccc2c(c1)sc1nnnn12`, the fluorescence slope is reported as -0.555 (inactive).
For `COC(=O)c1cc(Br)c(=O)n(-c2ccc(OC)cc2)c1`, the fluorescence slope was -0.503 (inactive).
For `COc1cc(C(=O)N2CCC(NC(=O)C(Cc3ccc(C)cc3)NC(C)=O)CC2)cc(OC)c1OC` (configuration not stated), the fluorescence slope was -0.478 (inactive).
In the case of `Cc1ccccc1NS(=O)(=O)c1cc(S(C)(=O)=O)ccc1Cl`, the fluorescence slope is reported as -0.436 (inactive).
With `COc1ccccc1OCCOc1ccccc1/C=N/n1cnnc1` the fluorescence slope was -0.402 (inactive).
In the case of `CCc1nnc(NC(=O)CSc2nnc3scc(-c4ccc(C)cc4)n23)s1`, the fluorescence slope is reported as -0.504 (inactive).
`Cn1c(/C=N/n2cnnc2)nc2ccccc21` was tested, and the fluorescence slope was -0.0404 (active).
In the case of `CC1CN(C(=O)c2cc3cc(Cl)cc(Cl)c3oc2=O)CC(C)O1` (configuration not stated), the fluorescence slope is reported as -0.474 (inactive).
For `C=CCOc1nc2c(c(=O)n(C)c(=O)n2C)n1C`, the fluorescence slope was -0.444 (inactive).
With `CCOc1cccc(C(=O)N(Cc2ccco2)C2CCS(=O)(=O)C2)c1` (configuration not stated) the fluorescence slope was -0.342 (inactive).
For `Cn1c(COc2ccc(Cl)cc2)nnc1SCC(=O)NC1CCCCC1`, the fluorescence slope was -0.545 (inactive).
`Cc1cccc2cc(COC(=O)C(C)(C)C)c(=O)[nH]c12` was tested, and the fluorescence slope was -0.471 (inactive).
`Cc1cccc(-c2c3c(=O)n(C)c(=O)n(C)c3cn2-c2ccc(O)cc2)c1` was tested, and the fluorescence slope was -0.579 (inactive).
For `Cc1ccc(CN2C(=O)CCC2C(=O)NCCCN2CCC(C)CC2)cc1` (configuration not stated), the fluorescence slope was -0.584 (inactive).
In the case of `Cc1cccc(Nc2nc(N)nc(CN3CCC(C(N)=O)CC3)n2)c1C`, the fluorescence slope is reported as -0.628 (inactive).
`COc1cc(OC)nc(NC(=O)CSc2nc3ccccc3o2)n1` was tested, and the fluorescence slope was -0.609 (inactive).
`CCCC(c1nnnn1Cc1ccc(OC)cc1)N1CCN(c2ccccc2OC)CC1` (configuration not stated) was tested, and the fluorescence slope was -0.433 (inactive).
In the case of `COc1cccc(N2CCN(Cc3nc(N)nc(Nc4ccccc4)n3)CC2)c1`, the fluorescence slope is reported as -0.479 (inactive).
In the case of `Cc1nc2ccc(Br)cn2c1NC(C)(C)C`, the fluorescence slope is reported as -0.531 (inactive).
In the case of `O=C(Nc1ccc(Cl)c(C(F)(F)F)c1)N1CCCC(O)C1` (configuration not stated), the fluorescence slope is reported as -0.453 (inactive).

Each compound was assayed against Voltage-gated potassium channel subunit beta-2 (Rattus norvegicus) (UniProt P62483) (assay: KvBeta positive modulators, primary screen, biochemical, NADPH fluorescence (AID 623;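 further: fluorescence intensity change per second fitted from 20 to 320 s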)). Conditions: Recombinant KvBeta, NADPH fluorescence decrease slope, 10 min; at 10 µM; stronger effect = lower value.
With `Cn1cnc2cc(NC(=O)c3ccc(Cl)cc3)ccc21` the NADPH fluorescence slope was 2.4e-05 (inactive).
In the case of `CC(=O)NCC(=O)N(Cc1ccco1)C1(C(=O)NC2CCCCC2)CCCCC1`, the NADPH fluorescence slope is reported as -4.2e-05 (inactive).
`COc1ccc2[nH]c(=O)c(CN(Cc3cccs3)S(=O)(=O)c3cccc4nsnc34)cc2c1` was tested, and the NADPH fluorescence slope was -0.000153 (inactive).
For `Cc1ccc2oc(=O)c3cnn(CC(=O)NCCC(C)C)c3c2c1`, the NADPH fluorescence slope was -2.9e-05 (inactive).
In the case of `CC12CCC(C(=O)N3CCCCC3)(CC1=O)C2(C)C` (configuration not stated), the NADPH fluorescence slope is reported as 8.8e-06 (inactive).
In the case of `CC1(C)CC(=O)C=C(Nc2ccc(OCC(F)(F)C(F)F)cc2)C1`, the NADPH fluorescence slope is reported as -1.5e-05 (inactive).
For `Cc1cc(C)cc(-n2nnc(C(=O)NCc3ccco3)c2N)c1`, the NADPH fluorescence slope was -1.1e-05 (inactive).
`CC(C)Oc1ccc(N2CC(C(=O)Nc3ccccc3F)CC2=O)cc1` (configuration not stated) was tested, and the NADPH fluorescence slope was 6.3e-06 (inactive).
In the case of `O=C(Nc1nccs1)c1cccc(NC(=O)C2CC2)c1`, the NADPH fluorescence slope is reported as -3.4e-05 (inactive).
In the case of `CCOc1ccccc1C(=O)Nc1nnc(CC)s1`, the NADPH fluorescence slope is reported as -2.5e-05 (inactive).
With `COc1ccc(C(=O)N2CCN(S(=O)(=O)c3cc(Cl)ccc3OC)CC2)cc1` the NADPH fluorescence slope was -2.2e-05 (inactive).
In the case of `[N-]=[N+]=CC(=O)CC(c1ccccc1)N1C(=O)c2ccccc2C1=O` (configuration not stated), the NADPH fluorescence slope is reported as -2.1e-05 (inactive).
For `O=C(O)c1c(Cl)c(Cl)c(Cl)c(Cl)c1C(=O)N1CCOCC1`, the NADPH fluorescence slope was -3.3e-05 (inactive).
`CCOc1ccccc1OCC(=O)NCc1ccco1` was tested, and the NADPH fluorescence slope was -4.3e-05 (inactive).
With `CC1CCN(Cc2ccc(NC(=O)C3CCN(c4nnc(-n5cccc5)s4)CC3)cc2)CC1` the NADPH fluorescence slope was -5.4e-05 (inactive).
`Cc1cc(Oc2ccc(Cl)cc2)nc(-c2ccccc2O)n1` was tested, and the NADPH fluorescence slope was 3.7e-05 (inactive).
`C=C(C)Cn1c(N2CCN(CC)CC2)nc2c1c(=O)[nH]c(=O)n2C` was tested, and the NADPH fluorescence slope was -1.8e-05 (inactive).
With `CCOCCc1nnc(NC(=O)c2ccc(OC)c(OC)c2)s1` the NADPH fluorescence slope was -4.8e-05 (inactive).
With `COc1cc(CN2CCN(C(=O)CC(C)C)CC2)cc(OC)c1O` the NADPH fluorescence slope was -2.8e-05 (inactive).
With `c1ccc2c(c1)sc1nnnn12` the NADPH fluorescence slope was -7.2e-05 (inactive).
For `COC(=O)c1cc(Br)c(=O)n(-c2ccc(OC)cc2)c1`, the NADPH fluorescence slope was -3.9e-05 (inactive).
`COc1cc(C(=O)N2CCC(NC(=O)C(Cc3ccc(C)cc3)NC(C)=O)CC2)cc(OC)c1OC` (configuration not stated) was tested, and the NADPH fluorescence slope was -4.4e-05 (inactive).
With `Cc1ccccc1NS(=O)(=O)c1cc(S(C)(=O)=O)ccc1Cl` the NADPH fluorescence slope was 2.4e-05 (inactive).
In the case of `COc1ccccc1OCCOc1ccccc1/C=N/n1cnnc1`, the NADPH fluorescence slope is reported as -2.8e-05 (inactive).
With `CCc1nnc(NC(=O)CSc2nnc3scc(-c4ccc(C)cc4)n23)s1` the NADPH fluorescence slope was -0.000345 (inactive).
`Cn1c(/C=N/n2cnnc2)nc2ccccc21` was tested, and the NADPH fluorescence slope was -7e-06 (inactive).
`CC1CN(C(=O)c2cc3cc(Cl)cc(Cl)c3oc2=O)CC(C)O1` (configuration not stated) was tested, and the NADPH fluorescence slope was -4.7e-06 (inactive).
For `C=CCOc1nc2c(c(=O)n(C)c(=O)n2C)n1C`, the NADPH fluorescence slope was -4.9e-05 (inactive).
In the case of `CCOc1cccc(C(=O)N(Cc2ccco2)C2CCS(=O)(=O)C2)c1` (configuration not stated), the NADPH fluorescence slope is reported as -6.1e-05 (inactive).
In the case of `Cn1c(COc2ccc(Cl)cc2)nnc1SCC(=O)NC1CCCCC1`, the NADPH fluorescence slope is reported as -1.7e-05 (inactive).
With `Cc1cccc2cc(COC(=O)C(C)(C)C)c(=O)[nH]c12` the NADPH fluorescence slope was 3.7e-06 (inactive).
For `Cc1cccc(-c2c3c(=O)n(C)c(=O)n(C)c3cn2-c2ccc(O)cc2)c1`, the NADPH fluorescence slope was -2.6e-05 (inactive).
`Cc1ccc(CN2C(=O)CCC2C(=O)NCCCN2CCC(C)CC2)cc1` (configuration not stated) was tested, and the NADPH fluorescence slope was -3.4e-05 (inactive).
In the case of `Cc1cccc(Nc2nc(N)nc(CN3CCC(C(N)=O)CC3)n2)c1C`, the NADPH fluorescence slope is reported as -2.1e-05 (inactive).
For `COc1cc(OC)nc(NC(=O)CSc2nc3ccccc3o2)n1`, the NADPH fluorescence slope was -2.6e-05 (inactive).
For `CCCC(c1nnnn1Cc1ccc(OC)cc1)N1CCN(c2ccccc2OC)CC1` (configuration not stated), the NADPH fluorescence slope was -0.000141 (inactive).
With `COc1cccc(N2CCN(Cc3nc(N)nc(Nc4ccccc4)n3)CC2)c1` the NADPH fluorescence slope was -5.8e-06 (inactive).
For `Cc1nc2ccc(Br)cn2c1NC(C)(C)C`, the NADPH fluorescence slope was -2.1e-05 (inactive).
For `O=C(Nc1ccc(Cl)c(C(F)(F)F)c1)N1CCCC(O)C1` (configuration not stated), the NADPH fluorescence slope was 2.2e-05 (inactive).
